Source: PMC7862700, “An all-to-all approach to the identification of sequence-specific readers for epigenetic DNA modifications on cytosine”

Legend:
Experiment in all cases: DAPPL (digital affinity profiling via proximity ligation, sequencing); 10 mM Tris-HCl pH 7.5, 50 mM NaCl, 1 mM DTT, 4% glycerol, room temperature, 30 min; GST-TFs on glutathione beads, 16-mer random dsDNA library, 0.1% formaldehyde crosslink after washing; high values mean tight binding
[1] = molecular target: T1, FEV (Homo sapiens, UniProt Q99581 1-238); details: protein: recombinant; tags: N-terminal GST; dsDNA, one strand shown
T1 sequence: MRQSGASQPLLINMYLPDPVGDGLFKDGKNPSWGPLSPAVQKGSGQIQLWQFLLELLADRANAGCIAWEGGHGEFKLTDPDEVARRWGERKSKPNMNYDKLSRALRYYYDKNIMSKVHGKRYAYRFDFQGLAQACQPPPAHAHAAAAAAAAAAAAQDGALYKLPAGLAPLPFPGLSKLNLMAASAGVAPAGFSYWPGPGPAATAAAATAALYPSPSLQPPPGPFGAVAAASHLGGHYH
Method in brief: (§1)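 In yeast, human transcription factors were expressed with a GST fusion, then pulled down on glutathione beads and given DNA barcodes. Pooled with a tag-only sample, they were exposed to 200 nmole of a 16-mer random double-stranded DNA library (Tris/NaCl/DTT/glycerol buffer, room temperature, 30 min), washed, crosslinked with 0.1% formaldehyde, proximity-ligated using BsaI/T4 ligase for 1 h at 37 °C, PCR-amplified and read on an Illumina NextSeq500. Each hexamer's frequency of reads for a factor, divided by the matching frequency for the tag-only sample, gives the binding signal.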

[2] = molecular target: ETV5 (Homo sapiens, UniProt P41161 1-510); details: protein: recombinant; tags: N-terminal GST; dsDNA, one strand shown
Method in brief: as §1

[3] = molecular target: HSF1 (Homo sapiens, UniProt Q00613 1-529); details: protein: recombinant; tags: N-terminal GST; chain copies: 3; dsDNA, one strand shown
Method in brief: as §1

[4] = molecular target: T2, SPIC (Homo sapiens, UniProt Q8N5J4 1-248); details: protein: recombinant; tags: N-terminal GST; dsDNA, one strand shown
T2 sequence: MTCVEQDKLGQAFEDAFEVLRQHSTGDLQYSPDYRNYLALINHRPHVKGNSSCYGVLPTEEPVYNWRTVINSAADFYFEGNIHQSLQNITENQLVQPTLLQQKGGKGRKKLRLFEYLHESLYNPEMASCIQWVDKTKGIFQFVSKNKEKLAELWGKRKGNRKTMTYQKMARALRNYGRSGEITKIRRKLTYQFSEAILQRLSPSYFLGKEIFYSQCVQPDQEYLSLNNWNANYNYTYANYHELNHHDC
Method in brief: as §1

[5] = molecular target: ELF4 (Homo sapiens, UniProt Q99607 1-663); details: protein: recombinant; tags: N-terminal GST; dsDNA, one strand shown
Method in brief: as §1

[6] = molecular target: T3, ELK4 (Homo sapiens, UniProt P28324-2 1-405); details: protein: recombinant; tags: N-terminal GST; dsDNA, one strand shown
T3 sequence: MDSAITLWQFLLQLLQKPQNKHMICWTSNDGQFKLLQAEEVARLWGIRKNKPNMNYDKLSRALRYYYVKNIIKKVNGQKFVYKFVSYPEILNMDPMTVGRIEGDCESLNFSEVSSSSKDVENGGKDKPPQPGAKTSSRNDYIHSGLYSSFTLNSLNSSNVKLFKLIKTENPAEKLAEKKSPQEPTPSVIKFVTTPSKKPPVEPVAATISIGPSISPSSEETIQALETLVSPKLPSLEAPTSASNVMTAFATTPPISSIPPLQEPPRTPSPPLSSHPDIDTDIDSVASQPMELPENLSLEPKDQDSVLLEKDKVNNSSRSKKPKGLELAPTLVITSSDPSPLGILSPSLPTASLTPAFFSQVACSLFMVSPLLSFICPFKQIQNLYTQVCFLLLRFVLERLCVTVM
Method in brief: as §1

[7] = molecular target: T4, ETV2 (Homo sapiens, UniProt O00321 1-342); details: protein: recombinant; tags: N-terminal GST; dsDNA, one strand shown
T4 sequence: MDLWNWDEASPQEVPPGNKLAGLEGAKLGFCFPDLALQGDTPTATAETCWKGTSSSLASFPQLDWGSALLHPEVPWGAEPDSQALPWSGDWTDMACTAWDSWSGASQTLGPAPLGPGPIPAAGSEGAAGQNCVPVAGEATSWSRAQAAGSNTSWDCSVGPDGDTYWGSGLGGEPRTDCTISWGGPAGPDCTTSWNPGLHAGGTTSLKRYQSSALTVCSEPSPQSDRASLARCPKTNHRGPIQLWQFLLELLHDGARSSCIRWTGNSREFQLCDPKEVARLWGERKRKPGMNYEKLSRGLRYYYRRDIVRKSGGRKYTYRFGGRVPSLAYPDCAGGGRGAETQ
Method in brief: as §1

[8] = molecular target: T5, ELF3 (Homo sapiens, UniProt P78545 1-371); details: protein: recombinant; tags: N-terminal GST; dsDNA, one strand shown
T5 sequence: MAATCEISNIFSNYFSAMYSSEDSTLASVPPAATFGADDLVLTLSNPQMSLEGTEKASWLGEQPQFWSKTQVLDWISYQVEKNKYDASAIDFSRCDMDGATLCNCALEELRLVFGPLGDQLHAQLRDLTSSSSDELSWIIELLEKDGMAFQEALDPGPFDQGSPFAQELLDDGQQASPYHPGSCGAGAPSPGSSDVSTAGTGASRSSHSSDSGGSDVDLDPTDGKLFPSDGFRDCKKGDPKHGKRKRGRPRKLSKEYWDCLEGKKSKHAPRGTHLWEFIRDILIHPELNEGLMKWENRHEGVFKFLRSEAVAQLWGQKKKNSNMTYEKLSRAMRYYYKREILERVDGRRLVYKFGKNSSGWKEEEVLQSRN
Method in brief: as §1

[9] = molecular target: CRX (Homo sapiens, UniProt O43186 1-299); details: protein: recombinant; tags: N-terminal GST; dsDNA, one strand shown
Method in brief: as §1

[10] = molecular target: ETV1 (Homo sapiens, UniProt P50549 1-477); details: protein: recombinant; tags: N-terminal GST; dsDNA, one strand shown
Method in brief: as §1

[11] = molecular target: T6, ERF (Homo sapiens, UniProt P50548 1-548); details: protein: recombinant; tags: N-terminal GST; dsDNA, one strand shown
T6 sequence: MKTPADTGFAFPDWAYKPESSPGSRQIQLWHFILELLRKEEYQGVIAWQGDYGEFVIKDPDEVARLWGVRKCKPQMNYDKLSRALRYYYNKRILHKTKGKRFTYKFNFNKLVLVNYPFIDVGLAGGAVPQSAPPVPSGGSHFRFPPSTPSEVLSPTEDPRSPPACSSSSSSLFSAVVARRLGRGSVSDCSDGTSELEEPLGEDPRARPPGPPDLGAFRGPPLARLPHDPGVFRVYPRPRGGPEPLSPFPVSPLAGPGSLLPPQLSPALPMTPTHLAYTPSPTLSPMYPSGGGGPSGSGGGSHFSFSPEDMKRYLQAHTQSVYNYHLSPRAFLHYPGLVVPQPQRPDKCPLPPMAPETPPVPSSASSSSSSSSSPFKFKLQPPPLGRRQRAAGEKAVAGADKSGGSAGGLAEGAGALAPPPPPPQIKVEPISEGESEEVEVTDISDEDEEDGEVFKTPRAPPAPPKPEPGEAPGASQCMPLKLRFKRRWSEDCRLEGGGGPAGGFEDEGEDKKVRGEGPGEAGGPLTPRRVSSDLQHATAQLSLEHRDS
Method in brief: as §1

[12] = molecular target: T7, ETV3L (Homo sapiens, UniProt Q6ZN32 1-361); details: protein: recombinant; tags: N-terminal GST; dsDNA, one strand shown
T7 sequence: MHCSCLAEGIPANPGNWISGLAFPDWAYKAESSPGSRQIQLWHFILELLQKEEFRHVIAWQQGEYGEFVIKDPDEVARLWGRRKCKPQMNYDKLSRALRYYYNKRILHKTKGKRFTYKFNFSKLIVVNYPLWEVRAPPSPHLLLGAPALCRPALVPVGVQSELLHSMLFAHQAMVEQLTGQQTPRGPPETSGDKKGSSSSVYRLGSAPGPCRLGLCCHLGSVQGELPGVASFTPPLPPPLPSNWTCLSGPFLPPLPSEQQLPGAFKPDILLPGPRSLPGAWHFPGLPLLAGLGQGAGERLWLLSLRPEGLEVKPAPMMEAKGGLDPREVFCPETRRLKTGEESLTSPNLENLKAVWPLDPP
Method in brief: as §1

[13] = molecular target: T8, ETS2 (Homo sapiens, UniProt P15036 1-469); details: protein: recombinant; tags: N-terminal GST; dsDNA, one strand shown
T8 sequence: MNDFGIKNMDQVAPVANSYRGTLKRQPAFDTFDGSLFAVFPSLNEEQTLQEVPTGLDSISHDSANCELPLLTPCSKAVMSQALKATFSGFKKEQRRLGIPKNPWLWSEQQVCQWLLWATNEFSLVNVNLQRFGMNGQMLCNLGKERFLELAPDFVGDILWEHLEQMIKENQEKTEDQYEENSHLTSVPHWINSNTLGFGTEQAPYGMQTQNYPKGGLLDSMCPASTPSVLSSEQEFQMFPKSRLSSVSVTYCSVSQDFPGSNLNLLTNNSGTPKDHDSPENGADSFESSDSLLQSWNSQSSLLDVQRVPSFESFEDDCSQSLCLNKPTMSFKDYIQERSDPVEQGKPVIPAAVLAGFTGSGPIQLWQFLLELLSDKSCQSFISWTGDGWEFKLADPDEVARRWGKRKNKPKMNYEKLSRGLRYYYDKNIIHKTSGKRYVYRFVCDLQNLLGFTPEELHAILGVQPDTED
Method in brief: as §1

[14] = molecular target: T9, SPDEF (Homo sapiens, UniProt O95238 1-335); details: protein: recombinant; tags: N-terminal GST; dsDNA, one strand shown
T9 sequence: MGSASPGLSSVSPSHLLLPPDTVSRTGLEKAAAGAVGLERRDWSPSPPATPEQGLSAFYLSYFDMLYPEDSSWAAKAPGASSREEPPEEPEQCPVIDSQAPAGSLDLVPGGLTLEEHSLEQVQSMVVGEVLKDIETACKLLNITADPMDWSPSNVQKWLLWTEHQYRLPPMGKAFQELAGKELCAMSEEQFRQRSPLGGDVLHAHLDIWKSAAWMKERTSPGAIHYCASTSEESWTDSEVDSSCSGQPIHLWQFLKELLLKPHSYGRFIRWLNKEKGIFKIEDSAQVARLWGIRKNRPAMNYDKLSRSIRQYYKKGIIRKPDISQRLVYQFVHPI
Method in brief: as §1

[15] = molecular target: T10, ETV7 (Homo sapiens, UniProt Q9Y603 1-341); details: protein: recombinant; tags: N-terminal GST; dsDNA, one strand shown
T10 sequence: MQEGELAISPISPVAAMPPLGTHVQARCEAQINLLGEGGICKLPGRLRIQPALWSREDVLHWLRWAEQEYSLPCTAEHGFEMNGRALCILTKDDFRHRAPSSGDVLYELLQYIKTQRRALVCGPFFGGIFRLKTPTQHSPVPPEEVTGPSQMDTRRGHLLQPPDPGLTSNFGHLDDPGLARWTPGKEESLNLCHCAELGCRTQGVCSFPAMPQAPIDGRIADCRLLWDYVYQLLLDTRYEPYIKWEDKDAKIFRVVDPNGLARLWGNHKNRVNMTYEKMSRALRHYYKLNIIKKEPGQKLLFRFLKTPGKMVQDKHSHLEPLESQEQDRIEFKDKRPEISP
Method in brief: as §1

[16] = molecular target: T11, ELF5 (Homo sapiens, UniProt Q9UKW6-2 1-255); details: protein: recombinant; tags: N-terminal GST; dsDNA, one strand shown
T11 sequence: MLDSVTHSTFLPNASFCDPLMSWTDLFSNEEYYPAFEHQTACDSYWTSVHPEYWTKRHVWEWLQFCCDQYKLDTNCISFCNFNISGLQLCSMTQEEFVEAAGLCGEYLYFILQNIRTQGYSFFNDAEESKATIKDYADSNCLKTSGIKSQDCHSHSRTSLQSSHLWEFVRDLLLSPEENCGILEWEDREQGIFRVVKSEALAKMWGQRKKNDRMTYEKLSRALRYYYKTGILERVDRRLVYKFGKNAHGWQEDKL
Method in brief: as §1

[17] = molecular target: T12, ETV3 (Homo sapiens, UniProt P41162-2 1-143); details: protein: recombinant; tags: N-terminal GST; dsDNA, one strand shown
T12 sequence: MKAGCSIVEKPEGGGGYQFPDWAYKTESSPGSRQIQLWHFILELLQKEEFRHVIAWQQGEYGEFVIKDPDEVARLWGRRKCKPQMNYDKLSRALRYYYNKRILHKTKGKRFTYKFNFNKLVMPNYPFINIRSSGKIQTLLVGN
Method in brief: as §1

[18] = molecular target: ETV6 (Homo sapiens, UniProt P41212 1-452); details: protein: recombinant; tags: N-terminal GST; dsDNA, one strand shown
Method in brief: as §1

Sequence of CRX (O43186 whole entry): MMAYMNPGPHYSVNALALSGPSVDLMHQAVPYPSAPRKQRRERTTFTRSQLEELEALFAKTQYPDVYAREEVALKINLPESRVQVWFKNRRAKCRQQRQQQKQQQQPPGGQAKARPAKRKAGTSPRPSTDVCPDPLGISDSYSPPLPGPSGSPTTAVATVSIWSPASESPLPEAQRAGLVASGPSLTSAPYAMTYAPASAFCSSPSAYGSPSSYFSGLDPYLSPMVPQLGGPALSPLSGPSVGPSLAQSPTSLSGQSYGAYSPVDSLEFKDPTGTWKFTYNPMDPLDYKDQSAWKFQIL
Sequence of ETV5 (P41161 whole entry): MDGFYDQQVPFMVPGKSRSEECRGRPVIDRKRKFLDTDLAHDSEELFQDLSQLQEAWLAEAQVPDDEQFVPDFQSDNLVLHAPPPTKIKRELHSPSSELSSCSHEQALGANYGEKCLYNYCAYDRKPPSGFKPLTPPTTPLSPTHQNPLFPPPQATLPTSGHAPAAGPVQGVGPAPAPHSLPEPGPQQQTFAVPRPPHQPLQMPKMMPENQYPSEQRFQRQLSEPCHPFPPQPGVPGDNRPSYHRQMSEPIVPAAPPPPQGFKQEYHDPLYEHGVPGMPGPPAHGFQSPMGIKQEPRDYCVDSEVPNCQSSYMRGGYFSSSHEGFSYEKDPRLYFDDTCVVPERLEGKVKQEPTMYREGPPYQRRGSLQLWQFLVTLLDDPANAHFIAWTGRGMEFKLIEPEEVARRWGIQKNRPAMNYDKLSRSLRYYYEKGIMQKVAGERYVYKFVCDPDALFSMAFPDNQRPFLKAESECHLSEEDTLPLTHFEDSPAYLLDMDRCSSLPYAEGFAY
Sequence of ELF4 (Q99607 whole entry): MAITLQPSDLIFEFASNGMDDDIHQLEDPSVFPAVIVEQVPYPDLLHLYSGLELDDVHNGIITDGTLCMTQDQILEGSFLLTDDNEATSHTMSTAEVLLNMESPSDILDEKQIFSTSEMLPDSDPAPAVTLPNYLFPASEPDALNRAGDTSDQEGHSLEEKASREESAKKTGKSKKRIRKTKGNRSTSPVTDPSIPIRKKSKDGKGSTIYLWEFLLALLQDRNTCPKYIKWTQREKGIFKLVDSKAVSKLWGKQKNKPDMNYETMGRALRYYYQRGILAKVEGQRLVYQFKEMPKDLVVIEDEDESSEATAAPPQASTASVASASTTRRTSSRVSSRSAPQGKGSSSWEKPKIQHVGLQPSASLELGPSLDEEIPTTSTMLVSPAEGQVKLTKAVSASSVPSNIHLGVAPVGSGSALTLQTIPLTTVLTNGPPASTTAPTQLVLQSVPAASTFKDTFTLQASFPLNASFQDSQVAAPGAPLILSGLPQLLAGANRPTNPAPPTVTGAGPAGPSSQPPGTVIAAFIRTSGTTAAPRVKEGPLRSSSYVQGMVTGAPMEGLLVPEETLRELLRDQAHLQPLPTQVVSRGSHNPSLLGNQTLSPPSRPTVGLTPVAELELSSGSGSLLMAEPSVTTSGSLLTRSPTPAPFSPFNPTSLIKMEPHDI
Sequence of ETV1 (P50549 whole entry): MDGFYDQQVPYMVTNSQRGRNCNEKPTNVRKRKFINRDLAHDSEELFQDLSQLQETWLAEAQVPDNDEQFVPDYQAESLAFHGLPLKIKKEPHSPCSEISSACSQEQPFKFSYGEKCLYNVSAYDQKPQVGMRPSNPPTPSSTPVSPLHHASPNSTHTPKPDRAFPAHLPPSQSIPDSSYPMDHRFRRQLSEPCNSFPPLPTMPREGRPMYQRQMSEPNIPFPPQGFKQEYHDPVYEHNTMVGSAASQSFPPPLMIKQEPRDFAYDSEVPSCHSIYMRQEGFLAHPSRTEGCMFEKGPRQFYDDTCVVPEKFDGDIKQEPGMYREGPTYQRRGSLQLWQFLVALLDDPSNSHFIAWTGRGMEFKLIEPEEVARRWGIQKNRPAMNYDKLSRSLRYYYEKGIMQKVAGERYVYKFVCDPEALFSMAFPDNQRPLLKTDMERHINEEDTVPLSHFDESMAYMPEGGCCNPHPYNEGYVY
Sequence of HSF1 (Q00613 whole entry): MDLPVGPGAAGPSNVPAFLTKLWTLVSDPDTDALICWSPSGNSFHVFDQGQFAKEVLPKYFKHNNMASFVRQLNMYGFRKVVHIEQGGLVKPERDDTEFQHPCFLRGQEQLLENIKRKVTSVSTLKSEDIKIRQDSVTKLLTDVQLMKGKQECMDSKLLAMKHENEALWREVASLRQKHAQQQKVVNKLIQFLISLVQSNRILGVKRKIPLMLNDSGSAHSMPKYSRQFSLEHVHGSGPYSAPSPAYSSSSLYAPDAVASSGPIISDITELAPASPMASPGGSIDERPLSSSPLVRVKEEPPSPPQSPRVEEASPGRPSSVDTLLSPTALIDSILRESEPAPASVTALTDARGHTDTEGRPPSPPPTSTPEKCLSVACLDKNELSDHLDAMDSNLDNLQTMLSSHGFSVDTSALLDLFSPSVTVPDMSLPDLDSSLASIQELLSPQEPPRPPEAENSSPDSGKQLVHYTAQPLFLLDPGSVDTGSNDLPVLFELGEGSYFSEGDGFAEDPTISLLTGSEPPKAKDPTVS
Sequence of ETV6 (P41212 whole entry): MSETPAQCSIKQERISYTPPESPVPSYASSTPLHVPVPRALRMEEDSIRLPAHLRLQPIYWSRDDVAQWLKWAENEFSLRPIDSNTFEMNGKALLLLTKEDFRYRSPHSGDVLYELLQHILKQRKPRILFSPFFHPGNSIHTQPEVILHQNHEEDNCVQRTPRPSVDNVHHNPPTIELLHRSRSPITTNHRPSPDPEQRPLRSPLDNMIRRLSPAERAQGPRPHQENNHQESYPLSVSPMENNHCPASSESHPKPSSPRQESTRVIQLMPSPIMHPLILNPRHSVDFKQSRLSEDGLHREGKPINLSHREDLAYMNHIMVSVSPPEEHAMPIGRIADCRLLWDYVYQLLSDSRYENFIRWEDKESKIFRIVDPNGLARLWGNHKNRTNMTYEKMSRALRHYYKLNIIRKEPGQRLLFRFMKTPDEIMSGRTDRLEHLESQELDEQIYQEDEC

## CGTCTA
[1]
  binding signal: 1.24 fold enrichment (6-mer frequency, TF over GST control)
[2]
  binding signal: 1.31 fold enrichment (6-mer frequency, TF over GST control)
[3]
  binding signal: 1.52 fold enrichment (6-mer frequency, TF over GST control)
[4]
  binding signal: 1.16 fold enrichment (6-mer frequency, TF over GST control)
[5]
  binding signal: 1.4 fold enrichment (6-mer frequency, TF over GST control)
[6]
  binding signal: 1.34 fold enrichment (6-mer frequency, TF over GST control)
[7]
  binding signal: 1.29 fold enrichment (6-mer frequency, TF over GST control)
[8]
  binding signal: 1.29 fold enrichment (6-mer frequency, TF over GST control)
[9]
  binding signal: 1.28 fold enrichment (6-mer frequency, TF over GST control)
[10]
  binding signal: 1.36 fold enrichment (6-mer frequency, TF over GST control)
[11]
  binding signal: 1.29 fold enrichment (6-mer frequency, TF over GST control)
[12]
  binding signal: 1.4 fold enrichment (6-mer frequency, TF over GST control)
[13]
  binding signal: 1.29 fold enrichment (6-mer frequency, TF over GST control)
[14]
  binding signal: 1.26 fold enrichment (6-mer frequency, TF over GST control)
[15]
  binding signal: 1.28 fold enrichment (6-mer frequency, TF over GST control)
[16]
  binding signal: 1.17 fold enrichment (6-mer frequency, TF over GST control)
[17]
  binding signal: 1.26 fold enrichment (6-mer frequency, TF over GST control)
[18]
  binding signal: 1.26 fold enrichment (6-mer frequency, TF over GST control)
